# Bioassay records: PubChem BioAssay, The Scripps Research Institute Molecular Screening Center
# PLCg1 inh – PLC-gamma1 (human) inhibition, primary screen | P19174 | purified PLC-gamma1, fluorogenic substrate, fluorescence | inhibition, % at 12.2 µM | 0.84% of 370,000 active
# Target sequence (P19174 whole entry, looked up): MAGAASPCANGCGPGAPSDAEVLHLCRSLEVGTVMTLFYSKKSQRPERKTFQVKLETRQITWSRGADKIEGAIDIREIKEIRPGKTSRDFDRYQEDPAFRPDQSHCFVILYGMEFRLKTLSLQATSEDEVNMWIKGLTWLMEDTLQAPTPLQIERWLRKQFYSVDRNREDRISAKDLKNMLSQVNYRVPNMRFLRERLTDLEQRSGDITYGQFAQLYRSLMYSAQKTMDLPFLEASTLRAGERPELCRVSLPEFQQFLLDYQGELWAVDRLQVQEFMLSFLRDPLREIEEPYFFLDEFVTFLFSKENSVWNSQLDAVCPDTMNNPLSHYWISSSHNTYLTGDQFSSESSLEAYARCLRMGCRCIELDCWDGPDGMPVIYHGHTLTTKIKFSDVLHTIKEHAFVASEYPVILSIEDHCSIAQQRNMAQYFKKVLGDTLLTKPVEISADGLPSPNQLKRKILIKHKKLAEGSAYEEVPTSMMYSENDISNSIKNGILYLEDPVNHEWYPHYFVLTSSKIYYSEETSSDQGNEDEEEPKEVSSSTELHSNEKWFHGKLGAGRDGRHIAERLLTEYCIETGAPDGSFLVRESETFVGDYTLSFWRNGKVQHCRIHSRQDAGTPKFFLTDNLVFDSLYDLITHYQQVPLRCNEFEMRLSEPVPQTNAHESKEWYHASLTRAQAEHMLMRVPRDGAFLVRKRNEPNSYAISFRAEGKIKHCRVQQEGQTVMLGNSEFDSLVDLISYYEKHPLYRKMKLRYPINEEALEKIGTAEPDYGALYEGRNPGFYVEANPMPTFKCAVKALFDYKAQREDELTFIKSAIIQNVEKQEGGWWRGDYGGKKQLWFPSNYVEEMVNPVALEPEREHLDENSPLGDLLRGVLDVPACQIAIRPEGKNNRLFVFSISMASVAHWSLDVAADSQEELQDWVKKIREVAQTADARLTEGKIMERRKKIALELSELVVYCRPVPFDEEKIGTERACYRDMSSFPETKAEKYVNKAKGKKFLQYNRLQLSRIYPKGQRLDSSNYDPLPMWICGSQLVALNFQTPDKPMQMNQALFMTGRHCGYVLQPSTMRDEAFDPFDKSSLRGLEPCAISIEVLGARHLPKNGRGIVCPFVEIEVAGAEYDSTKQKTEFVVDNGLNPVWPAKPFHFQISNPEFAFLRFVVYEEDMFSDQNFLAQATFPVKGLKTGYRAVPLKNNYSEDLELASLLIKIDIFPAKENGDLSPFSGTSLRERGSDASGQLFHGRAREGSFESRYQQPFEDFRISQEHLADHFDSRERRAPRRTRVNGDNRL
# PLCb3 inh – PLC-beta3 (human) inhibition, primary screen; AID 720704; 0.18% of 370,000 active; inhibition, % at 12.2 µM; Q01970; Purified PLC-beta3, fluorogenic substrate, fluorescence; in the data active = inhibition above about 11%;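 also: 0% = median of compound wells on plate and 100% = full blocker control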
# KLK7 zymogen act – proKLK7 (human) activation, primary screen; purified proKLK7, EDANS-DABCYL substrate fluorescence; 100% is mature enzyme control, 0% vehicle; activation, % at 7 µM; 0.9% of 370,000 active; AID 652039;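 active = activation above the mean of all tested compounds plus 3 SD, computed per campaign excluding outliers beyond control limits, cut at about 13% in these data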
# ADAM10 inh – inhibitors of human ADAM10; O14672; recombinant ADAM10, EDANS/DABCYL FRET peptide cleavage, 3 h; inhibition, % at 7 µM; 0.62% of 370,000 active;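 active = inhibition above a per-campaign cutoff equal to the mean of compounds falling between control-based bounds plus 3 SD, cut at about 20% in these data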;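 also: 0% = DMSO wells while the 100% control is not disclosed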
# ADAM17 inh – ADAM17 inhibition, QFRET primary screen; P78536; recombinant ADAM17, EDANS/DABCYL FRET peptide cleavage; inhibition, % at 6.95 µM; 0.83% of 370,000 active; AID 720648;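 active = inhibition above the mean of compounds lying between control limits plus 3 SD, set per campaign, cut at about 8.5% in these data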;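 also: 0% = DMSO-only wells as the low control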
# PLCg1 ctr – PLC-gamma1 inhibition, counter-screen for PLC-beta3 hits. shares compounds with PLCg1 inh. purified PLC-gamma1, fluorogenic substrate, fluorescence. inhibition, % at 12.3 µM. 3.1% of 3,300 active. AID 743258
# PLCb3 confirm – human PLC-beta3 inhibition, confirmation; shares compounds with PLCg1 inh; purified PLC-beta3, fluorogenic substrate fluorescence; inhibition, % at 12.3 µM; 1% of 3,300 active; in the data active = inhibition above about 11%
# An asterisk follows results filed as active; i = inactive; . = no result shown. The list is not random: actives were taken first. Their share in the collection is about 2.9%. Rule as the data show it, unless noted: active = inhibition above about 9.5%; inactive = the rest.
SMILES,PLCg1 inh,PLCb3 inh,KLK7 zymogen act,ADAM10 inh,ADAM17 inh,PLCg1 ctr,PLCb3 confirm
Cc1cccc(NC(=O)c2cc(S(=O)(=O)c3ccccc3)ccc2Cl)c1,11.1*,-0.7,-0.1,11.7,4.8,0.3,3.1
CCCN1CNc2c(c(=O)[nH]c(=S)n2CCc2c(Cl)cccc2Cl)C1,0.3,-4.3,.,-4.7,-4.7,.,.
COC(=O)c1ccc(CN(c2ccccn2)S(=O)(=O)c2ccccc2)cc1,-26.6,-30.8,-0.3,-102.3,-31.6,.,.
Clc1ccccc1-c1nnc2sc(C3COc4ccccc4O3)nn12 (stereo not given),10.9*,-4.4,0.5,9.4,1.0,-5.5,-22.0
O=C(O)CC(NC(=O)C12CC3CC(CC(C3)C1)C2)c1cc([N+](=O)[O-])ccc1Cl (stereo not given),13.1*,6.1,0.4,7.3,1.3,-5.0,-3.9
O=C(NCc1cccs1)C1CCC(CNS(=O)(=O)c2ccccc2)CC1 (stereo not given),12.4*,4.7,0.3,9.2,7.8,3.9,5.2
Cn1c(=O)c2cc(NC(=O)CCc3cccnc3)ccc2n1Cc1cccc(C(F)(F)F)c1,-267.5,-347.2,5.5,i,-443.6,.,.
O=C(COC(=O)c1cc(S(=O)(=O)N2CCCC2)ccc1O)Nc1ccc(SC(F)F)cc1,-13.3,-18.8,-0.4,-32.9,-6.1,.,.
O=C(O)c1ccc(OCc2ccc(C(=O)O)o2)cc1,-1.4,-4.6,0.5,-6.6,-4.0,.,.
CCOc1ccc(Cl)cc1C(c1c(C)[nH][nH]c1=O)c1c(C)[nH][nH]c1=O,-5.0,-16.1,-0.1,0.2,-4.9,.,.
CC1CCN(C(=O)CN2C(=O)NC(c3ccccc3)(c3ccccc3)C2=O)CC1,12.9*,2.1,-0.3,-4.3,5.2,-6.3,-1.1
COC(=O)c1c(-c2c(Cl)cccc2Cl)noc1C(=O)NNC(=O)N(C)C,9.8*,1.1,0.0,8.5,1.4,4.0,-1.3
COc1ccc(N2C(=O)CSC23C(=O)N2CCCc4cccc3c42)cc1 (stereo not given),2.6,-0.9,-0.8,-0.2,-2.9,.,.
NC(=O)C1CCN(c2nc(-c3ccc(OCc4ccccc4)cc3)cs2)CC1,8.4,-4.4,.,8.3,-4.7,.,.
CC(O)Cc1cn(CC(=O)N2CCN(C(=O)OC(C)(C)C)CC2)nn1 (stereo not given),13.1*,7.5,0.1,6.0,6.7,-7.7,-1.5
COc1cc(-c2noc(CCC(=O)Nc3cccnc3)n2)cc(OC)c1OC,3.7,12.7*,0.5,3.6,3.5,-0.6,2.1
CC(C)C[C@H](NC(=O)c1ccccn1)C(=O)N1CCC[C@H]1C(=O)NCc1ccccc1,3.9,5.2,-0.3,-8.8,-1.1,.,.
COc1ccc(CN(C)CC(=O)Nc2ccc(Cl)cc2C(F)(F)F)c(OC)c1,12.6*,-0.6,-0.1,-4.3,-0.5,-1.8,1.5
O=C(NCc1ccccc1)c1ccc(Cl)c(S(=O)(=O)N2CCCC2)c1,0.9,-4.9,-0.7,-8.0,1.7,.,.
CCOc1nc(Nc2ccc([N+](=O)[O-])cc2)nc(NC(C)(C)C)n1,9.8*,1.6,-0.6,-4.4,8.2,-3.3,1.3
O=C(Nc1c(F)cc(F)cc1Br)c1cc(S(=O)(=O)N2CCN(c3ccccn3)CC2)ccc1F,-1.4,-1.9,-0.9,2.3,0.3,.,.
CCCCNC(=O)C[C@H]1C[C@@]2(C(=O)OC)C(=C[C@H](C3CCCC3)O[C@@H]2C)N(Cc2ccco2)C1=O,-1.8,5.8,0.6,3.6,3.0,.,.
CCCCOc1ccc(C(C)NC(=O)CCS(=O)(=O)Cc2ccccc2Cl)cc1 (stereo not given),0.6,0.5,-0.2,6.0,-4.0,.,.
Cc1cccc(S(=O)(=O)N2CCC[C@H]2C(=O)N2CCC[C@@H]2C(=O)NCc2ccccc2)c1,-1.0,0.2,0.1,2.0,-2.3,.,.
CC(=O)OC(C(=O)Nc1nccs1)c1ccccc1 (stereo not given),13.3*,-2.4,-0.1,-0.1,-1.5,7.2,0.1
O=C1C(=O)N(CCO)C(c2ccc(Br)cc2)/C1=C(\O)c1ccccc1 (stereo not given),12.0*,4.2,0.0,13.6,6.0,-4.8,0.7
C=CCn1c(-c2csc(-c3ccc(Cl)cc3)n2)n[nH]c1=S,9.8*,7.7,0.1,13.8,2.8,-11.2,-9.9
CC(=O)c1cccc(N(C(=O)CNC(=O)c2cccs2)C(C(=O)NCC2CCCO2)c2ccccc2)c1 (stereo not given),0.7,-10.5,0.7,4.5,-9.4,.,.
